Pf Dd2 growth: blocks in vitro growth of P. falciparum Dd2; P. falciparum Dd2 growth, SYBR Green, 72 h; Potency, µM (series often up to 28.9 µM), for inactives: at the highest dose activity, negative = inhibition, usual class: inhibitors; 120,000 compounds, 4.3% hits; AID 1347417; active = well fitted inhibition curve with a large enough effect;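 also: plate controls were DMSO vehicle for no effect and reference drug for full effect; nearly all actives have a fitted effect of over 65% in size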
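Infected erythrocytes (Dd2, 0.3% parasitemia, 2.5% hematocrit final) are added to compound in RPMI-1640/Albumax II medium, grown 72 h at 37C in low oxygen, then lysed with saponin/Triton-X containing SYBR Green and read by fluorescence.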
* hit, by the source's call; i = inactive; [ ] = dose if it differs, or a comment. The sample as a whole holds a higher share of hits than the screen did. Potency is read from the fitted curve at half-maximal effect.

SMILES	Pf Dd2 growth
Cc1cc(C)cc(NC(=O)CCCn2nc(C)c3c(C)n(-c4ccccc4)nc3c2=O)c1	25%
Cc1cccc(OCCCCn2c(C3CC(=O)N(c4ccccc4Cl)C3)nc3ccccc32)c1 (stereo not drawn)	3.2µM*
COc1cccc(C(=O)N2CCC(n3cc(-c4nc(-c5ccccc5)no4)nn3)CC2)c1	-7%
Cc1n[nH]c(C)c1S(=O)(=O)N(CC(=O)Nc1ccc(C(F)(F)F)cc1)c1ccc(C(C)C)cc1	0%
CC1CCN(CCCNC(=O)C2CCCN(Cc3ccncc3)CCC(=O)NCC2)CC1 (stereo not drawn)	8%
COc1ccccc1CCC(=O)N1[C@@H]2CC[C@H]1CC(NC(=O)c1cnc(C)cn1)C2 (stereo partly drawn)	-22%
CN(C1CCCCC1)S(=O)(=O)c1ccc2c(c1)c(=O)c(C(=O)N1CCN(c3ccc(F)cc3)CC1)cn2C	60%
CCOC(=O)c1cnc2ccc(C)cc2c1Nc1ccc(N(CC)CC)cc1	4.5µM*
COc1ccccc1Nc1ncc2c(n1)CN([S+](=O)([O-])c1ccccc1)CCN2	9%[44.1 µM]
COc1cc(Cl)c(C)cc1NC(=O)CN1C(=O)NC(c2ccc(Cl)cc2)C2=C1COC2=O (stereo not drawn)	-19%
CC(C)NC(=O)CCC1CCN(C(=O)c2ccccc2F)CC1	-15%
CCC(c1cccs1)N1C(=O)[C@H]2CN(S(=O)(=O)c3cn(C)cn3)C[C@H]2C1=O (stereo partly drawn)	i
COc1ccc(-c2ccccc2NC(=O)C2CCCN2S(C)(=O)=O)cc1 (stereo not drawn)	-6%
COc1ccc(CN2Cc3cc(NC(=O)c4ccc(F)cc4)ccc3OC(C)C2=O)c(OC)c1 (stereo not drawn)	i
O=C(N[C@H](c1ccccn1)C1CC(O)C1)c1cccc(Cn2cccn2)c1 (stereo partly drawn)	-9%
CCOC(=O)C1(Cc2ccccc2C(F)(F)F)CCN(Cc2ccccn2)CC1	6.3µM*
Cn1ncc(N2CCC(C(=O)Nc3ccccc3CCc3ccccn3)C2)cc1=O (stereo not drawn)	-16%
Cc1ccc(-c2nc3cnccn3c2NCCC(=O)N2CCCCC2)cc1	0%
Cc1cc(C)c(Cn2c3ccccc3c3cnn(CC(=O)NCc4ccccn4)c(=O)c32)c(C)c1	10µM*
COC(=O)Cn1c(SCCOc2ccccc2Cl)nc2ccccc21	22%
CN(CC1CCCN(CCc2cccc(C(F)(F)F)c2)C1)C(=O)c1ccc2[nH]ccc2c1 (stereo not drawn)	10µM*
CN(C)C(=O)C1CCc2nnc(C(C)(C)C)n21 (stereo not drawn)	23%[44.1 µM]
CCn1ccc(C(=O)N2CC(c3nnc(-c4ccc(C)cc4)o3)C3(CCOCC3)C2)n1 (stereo not drawn)	i
COc1cccc(CN2CCc3c(cc(C(=O)N4CCOCC4)n3C)C2)c1	-16%
O=C1CCCCC(C(=O)N2CCc3ccccc3C2)N1 (stereo not drawn)	-8%
SMILES	Pf Dd2 growth
Cc1ccc2nc(N3CCC(C(=O)N4CCN(c5cccc(C)c5C)CC4)CC3)[nH]c2c1	-7%
COC1CN(c2cccc(F)c2)C12CCN(C(=O)C1CCC1)CC2 (stereo not drawn)	i
COc1cccc(Nc2cc3c(cn2)NCCN(Cc2ccccc2)C3)c1	i
CC(=O)Nc1ccccc1-c1c(C)nn2c1N(Cc1ccccc1)CCC2	i
COCc1noc(CNc2cc(-c3ccccc3F)nc3ccnn23)n1	i
Cc1noc(C)c1CN1CCc2nc(C(=O)Nc3cccc(C(F)(F)F)c3)oc2CC1	13µM*
Cn1c(Cn2ccnc2)nnc1C1CCCN(C(=O)CSCC2CC2)C1 (stereo not drawn)	-1%
CCNC(=O)N1CCc2cc(OC)c(OC)cc2C1CNC(=O)CC(C)C (stereo not drawn)	0%
O=C(c1ccc(Cl)cc1)N1CCC2(CC1)C(=O)NCN2c1ccccc1	-23%
COc1ccc(Cl)cc1NC(=O)CCC1CCCN(C(=O)c2ccoc2C)C1 (stereo not drawn)	4µM*
CC(C)c1cnc(C2CCCN(C(=O)OC(C)(C)C)C2)[nH]1 (stereo not drawn)	11µM*
NC(=O)c1ccccc1NC(=O)CN1c2ccccc2S(=O)(=O)c2ccccc21	10µM*
Cc1ccc(C)c(S(=O)(=O)c2cn(C)c3cc(F)c(F)cc3c2=O)c1	10%
Cc1cc(Oc2c(C(F)(F)F)oc3c(CN4CCC(C)CC4)c(O)ccc3c2=O)cc(C)c1Cl	0.45µM*
O=C(c1cn[nH]c1-c1ccccc1)N1CC2CC(C1)[C@H]1CCCC(=O)N1C2 (stereo partly drawn)	-13%
CCOC(=O)C1(C/C=C/c2ccccc2)CCCN(C(=O)C2CCOCC2)C1 (stereo not drawn)	-15%
Cc1c(C)n(Cc2ccccc2)c2ccc(C(=O)NC(C)c3ccccc3)cc12 (stereo not drawn)	-10%
Cc1cccc(Nc2nnc(-c3ccc(C)c(S(=O)(=O)N4CCN(C)CC4)c3)c3ccccc23)c1	10µM*
Cc1ccc(-c2nc3n(n2)C(c2ccccc2C)C=C(c2ccc(Cl)cc2)N3)cc1 (stereo not drawn)	5µM*
CCC1CN(Cc2cn(Cc3ccccc3)nc2-c2cc3ccccc3o2)CCO1 (stereo not drawn)	10µM*
O=C(c1ccc(Cl)cc1)N1CCC2(CC1)CN[S+](=O)([O-])c1cccnc1O2	8%
O=C(Cn1nc(-c2ccc(Cl)cc2)c2ccccc2c1=O)Nc1cccc(Br)c1	-8%
CCCCOC(=O)c1ccc(N2CC3CCC(C2)N3CC(F)(F)F)nn1	-3%
COc1ccccc1C(=O)N1CCCn2nc(C)c(-c3ccccc3-c3ccccc3)c21	-17%[44.1 µM]
COc1cccc(C(=O)Nc2cccc(-c3nnc4n3CCCC4)c2)c1	5.6µM*
SMILES	Pf Dd2 growth
COc1cccc(CN2CCc3nc(C(=O)Nc4cccnc4)oc3CC2)c1	-3%[44.1 µM]
Cc1cc(C)c(NC(=O)Cn2nc3n(c2=O)CCCC3)c(C)c1	i
CC(C)(C)C1CCc2c(sc(NC(=O)c3cc(-c4ccc(F)cc4)on3)c2C#N)C1 (stereo not drawn)	33%
Cc1ccc2c(c1)C(c1ccccc1)N(C(=O)c1ccc(S(=O)(=O)N3CCCC3)cc1)CC(=O)N2 (stereo not drawn)	-21%
COc1ccc(-c2nc3sc(CCNC(=O)Cc4ccc(Cl)cc4)c(C)n3n2)cc1	6%
COc1cc(OC)c(OC)cc1CN1CCc2nc(Nc3ccc4c(c3)OCCO4)ncc2C1	10µM*
Cc1ccc(N2C(=O)c3n[nH]c(C)c3C2c2ccccc2Cl)cc1 (stereo not drawn)	6%
CN(C)C(=O)c1ccc2ccnn2c1	23%[44.1 µM]
O=C(Cn1ccn2nc(-c3ccc(F)cc3)c(CO)c2c1=O)Nc1ccccc1C(F)(F)F	-15%
CCN(CC)C(=O)c1ccc(CN2C(=O)NC3(CCS(=O)(=O)CC3)C2=O)cc1	-2%
O=C(Nc1ccc2nc(SCC(=O)N3CCOCC3)sc2c1)c1cccc(Br)c1	-6%
COc1cccc(CN2C(=O)C3(CCOCC3)CC2c2nnnn2C(C)(C)C)c1OC (stereo not drawn)	i
CCCNC(=O)N1CCc2c(sc3ncnc(N4CCN(C)CC4)c23)C1	-5%
O=C1CC(c2ccccc2)N(Cc2ccc3c(c2)CCO3)CCCCCCN1 (stereo not drawn)	13µM*
CC(C)NC(=O)NC[C@H]1O[C@@H]2C[C@@H](CC(=O)N3CCOCC3)O[C@@H]2[C@@H]1O	30%[44.1 µM]
COc1ccc(CN2CCCC(CNC(=O)NC(C)C)C2)cc1O (stereo not drawn)	-22%
COc1cccc(-c2cnc3[nH]cc(CC(=O)N4CCN(C)CC4)c3c2)c1	i

Screens as filed in PubChem.
